p53ts 32C kill = cytotoxicity in p53ts cells at permissive temperature; H1299-p53A138V at 32C, ATP luminescence viability, 24 h; Potency, µM (doses to about 46.1 µM), for the others: at the highest dose activity change, negative = cytotoxicity, hits mostly cytotoxic; 130,000 compounds, 0.93% hits; AID 924;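 note: 0% = DMSO and -100% = full killing by reference compound; nearly all actives have a fitted effect of over 55% in size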
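Cells: H1299 p53ts (A138V), 600/well, pre-incubated 16–30 h at 37C. Cpd up to 46 uM, 24 h, 32C. Readout: ATPlite luminescence, 20 min RT. Normalization: DMSO vs tamoxifen 100 uM. AC50 by Hill equation.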
IkB sig inh = suppresses IkB signaling in ABC-DLBCL reporter cells; ABC-DLBCL IkBa-CBG/CBR dual luciferase ratio, 4 h; response scale: scaled: untreated 0%, proteasome inhibitor 100%; Potency, µM (doses to about 57.1 µM), for the others: top-dose IkBa stabilization activation; 110,000 compounds, 0.04% hits; active = well fitted curve in the direction sought with a large enough effect in the signal ratio, not every such curve was filed as active; inconclusive = small, poorly fitted or top-dose-only effect, or a change in a side signal; the % refers to the signal ratio;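 note: the direction sought is a rising ratio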
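Luminescence ratio of IκBα-fused green versus native red beetle luciferase in OCI-Ly3 cells, 4 h post-doxycycline with compound; red signal alone, scaled from basal (0%) to zero light (-100%), flagged nonspecific or cytotoxic effects.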
Imprint erasure = genomic imprint erasure induction | 110,000 compounds, 0.02% hits | mouse ES Peg3-LacZ reporter, beta-gal luminescence, 40 h | AID 1948 | Potency, µM (series often up to 60.7 µM), for the others: at the highest dose activity change, positive = activation, actives largely listed as activators
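Imprint erasure is scored as LacZ activity from the silenced maternal Peg3 allele in feeder-free female ES cells cultured 40 h with LIF. Luminescence is normalized to in-plate negative controls and fitted to the Hill equation.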
HEK293 cAMP cs = parental HEK293 cAMP activation (counter-screen); Potency, µM (series often up to 57.1 µM), for the others: at the highest dose activation, usual class: activators; 73,000 compounds, 2.5% hits; parental HEK293 CNG cAMP sensor, membrane potential fluorescence; note: % of control where 0% means no effect; nearly all actives have a fitted effect of over 55% in size
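Parental HEK 293 cells stably expressing a modified CNG channel (no TSHR) report cAMP rise as membrane depolarization. Membrane potential dye with 100 uM RO 20-1724 was loaded for 60 min at room temperature, then compound added for 30 min; fluorescence read at 590 nm.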
p53ts 39C tox = cytotoxicity in p53ts cells at nonpermissive temperature; Potency, µM (series often up to 46.1 µM), without a hit: at the top dose activity change, negative = cell killing, usual class: cytotoxic; AID 902; H1299-p53A138V viability at 39C, ATP luminescence, 24 h; 130,000 compounds, 1.5% hits; note: % is set by controls: 0 for no effect and ±100 for the full control effect; nearly all actives have a fitted effect of over 55% in size
TSHR ag = agonists of human thyroid stimulating hormone receptor | P16473 | HEK293-CNG-TSHR cells (CNG channel as cAMP sensor), membrane potential dye, cAMP | Potency, µM (titrated, usually from 57.1 µM), for inactives: at the highest dose activation, most hits filed as activators | 73,000 compounds, 0.48% hits | AID 926; active = well fitted activation curve with a large enough effect in the main read-out, with a control signal flat, not every such curve was filed as active; inconclusive = small, poorly fitted or top-dose-only effect, or a change in a side signal; inactive = no such curve, though single readings can be large or run the other way; % of control where 0% means no effect;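 note: the control signal comes from parental cells without the receptor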
Target sequence (P16473 whole entry, looked up): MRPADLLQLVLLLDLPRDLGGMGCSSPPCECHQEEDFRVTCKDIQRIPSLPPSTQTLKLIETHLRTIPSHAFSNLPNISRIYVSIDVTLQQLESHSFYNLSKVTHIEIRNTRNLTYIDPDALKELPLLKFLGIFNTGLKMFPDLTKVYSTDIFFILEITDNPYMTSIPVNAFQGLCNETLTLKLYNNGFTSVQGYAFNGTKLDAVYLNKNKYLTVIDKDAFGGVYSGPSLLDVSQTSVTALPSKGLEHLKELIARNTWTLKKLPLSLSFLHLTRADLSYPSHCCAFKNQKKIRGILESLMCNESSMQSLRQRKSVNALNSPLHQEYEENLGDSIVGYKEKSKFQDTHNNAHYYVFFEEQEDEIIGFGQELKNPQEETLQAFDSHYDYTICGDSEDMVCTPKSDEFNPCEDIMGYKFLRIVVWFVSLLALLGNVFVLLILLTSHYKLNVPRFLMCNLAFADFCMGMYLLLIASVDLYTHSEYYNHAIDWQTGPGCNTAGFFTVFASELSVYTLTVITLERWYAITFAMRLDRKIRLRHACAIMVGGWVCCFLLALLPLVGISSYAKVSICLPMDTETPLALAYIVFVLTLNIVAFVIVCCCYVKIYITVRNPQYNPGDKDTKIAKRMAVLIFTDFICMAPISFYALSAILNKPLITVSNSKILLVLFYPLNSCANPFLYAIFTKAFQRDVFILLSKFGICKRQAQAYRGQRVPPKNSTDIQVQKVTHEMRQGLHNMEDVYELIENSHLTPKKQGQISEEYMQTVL
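HEK 293 cells stably expressing TSHR and a modified CNG channel, with CNG-only parental cells as counterscreen, were preloaded 60 min at room temperature with membrane potential dye containing 100 uM RO 20-1724. Compound exposure was 30 min, and depolarization was read as fluorescence at 590 nm.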
* marks the source's active call; other numbers are inactive results; ? = inconclusive; nt = no result shown; ! = not confirmed by another sample; [ ] = remark or other dose. In the library only some 3.1% were active in any assay of this set; here they are far more common. Unless noted, calls come from the whole dose curve; as a rule, active = well fitted curve in the direction sought with a large enough effect; inconclusive = small, poorly fitted or top-dose-only effect, or another doubt; inactive = no such curve, though single readings can be large; an effect the other way counts as inactive or inconclusive. Potency is the fitted concentration of half-maximal effect.

SMILES	p53ts 32C kill	IkB sig inh	Imprint erasure	HEK293 cAMP cs	p53ts 39C tox	TSHR ag
COCCNc1ncnc2ccc(-c3ccc(N(C)C)cc3)cc12	-16%	-2%[11.4 µM]	-12%	-5%	-16%	-1%
COc1ccc(N(C)C(=O)Cn2cc(S(=O)(=O)N3CCN(c4ccccc4F)CC3)c3ccccc3c2=O)c(OC)c1	21%	?	-8%[10.9 µM]	nt	-7%	nt
CCOc1cccc(-c2nc3ccccc3c(=O)o2)c1	10µM*	?	-29%[10.9 µM]	nt	10µM*	nt
Cc1ccc(CS(=O)(=O)c2ncc(Cl)c(C(=O)Nc3nc4ccc(F)cc4s3)n2)cc1	13µM*	?	-25%[10.9 µM]	nt	16µM*	nt
COc1ccc(C(=O)Nc2cc(OC)ccc2OC)cc1	?	?	-13%	14%	?	12%
CN(C)c1ccc(-c2nc(N(C)Cc3ccco3)c3ccccc3n2)cc1	?	-5%[11.4 µM]	-24%	-4%	?	16%
Cc1nc(-c2ccc(S(=O)(=O)N(C)Cc3ccccc3)cc2)co1	4%	?	-10%[10.9 µM]	nt	?	nt
O=C(c1ccco1)N1c2ccccc2Sc2ccccc21	3%	?	-19%	20µM*	-6%	?
NCc1nc2cccnc2n1Cc1ccccc1Cl	-3%	0%	-15%[10.9 µM]	nt	21%	nt
CC(C)c1cc(C(F)(F)F)nc(NNc2nc(C(C)C)cc(C(F)(F)F)n2)n1	0%[9.22 µM]	3%[11.4 µM]	1%[10.9 µM]	5µM*	-3%[9.22 µM]	?
CNCCC=C1c2ccccc2CCc2ccccc21	20µM*!	0%[11.4 µM]	-36%	?	20µM*!	?
O=C(Nc1ccc(C(=O)N2CCCCC2)cc1)c1nsc2ccccc12	3.2µM*	?	-69%[10.9 µM]	nt	3.2µM*	nt
CC(C)c1ccc(-c2noc(SCC(=O)N3CCN(c4ccccc4F)CC3)n2)cc1	?	-4%	-13%[10.9 µM]	nt	6.3µM*	nt
Cc1cccc(C)c1NC(=O)c1ccc2nc(CCc3ccccc3)oc2c1	13%	2%	-9%[10.9 µM]	nt	17%	nt
COC(=O)[C@H](Cc1ccccc1)NC(=O)[C@H]1C[C@@H]1[C@H](NC(=O)OCc1ccccc1)c1ccccc1	4%	nt	-5%	16µM*	-13%	?
C[C@@H](C(=O)NCc1ccccc1)[C@H]1C[C@]1(C)[C@H](NC(=O)OCc1ccccc1)c1ccccc1	0%	nt	-15%	16µM*	-5%	?
COc1ccc(O)c(/C=c2/sc3nc4cc(C)c(C)cc4n3c2=O)c1	2%	?	-17%	32µM*	-7%	?
CC(=O)c1ccc(NC(=O)CSc2nccn2Cc2ccco2)cc1	5%	1%	25%[10.9 µM]	nt	-20%	nt
CCCCNC(=O)c1nn(-c2ccc(C)cc2)c(=O)n(C)c1=O	5%	2%	-8%[10.9 µM]	nt	-8%	nt
O=C(NC1CC1)c1ccc(-c2nc3ccccc3s2)s1	0.5µM*	?	-83%	9%	0.4µM*	4%
O=C(N[C@@H](c1ccccc1)[C@@H]1C[C@H]1C(=O)NCc1ccccc1)OCc1ccccc1	-19%	nt	-14%	13µM*	-18%	?
N#Cc1c(N2CCCC2)nc(N)c2c(N)nc(N3CCCC3)cc12	13µM*	0%	-14%	-11%	15%	-14%
Cc1ccc(C(=O)Oc2c(S(=O)(=O)c3ccccc3)c(C)nn2-c2ccccc2)cc1	10%	?	-3%[10.9 µM]	nt	-4%	nt
c1ccc(-c2cccc(N3CC4(CCNCC4)C3)c2)cc1	-6%	-5%[11.4 µM]	nt	26%	?	7%
O=C(NC1=NCCS1)c1csc2ccccc12	13µM*	nt	nt	15%	?	-4%
O=C(O)c1ccc(S(=O)(=O)c2ccc3c(c2)C(=O)N(Cc2ccco2)C3=O)cc1	-1%	2%	-2%	17%	-4%	32µM*

Compound activity as filed in PubChem BioAssay.
